The panel holds about 83,000 compounds, 20% with a hit somewhere; the sample as a whole holds those more often.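 48-hour exposure, single concentration, 96-well plates; percent growth endpoint where 0 means no net growth. Active: below 10.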 Calls of active or inactive are those of the source.
system: MDA-MB-468 breast; assay: NCI-60 one-dose screen, 48 h (100 = growth as untreated, 0 = no growth, -100 = all killed); settings: 10 µM unless noted

Structure (SMILES) | growth
COc1cc(NC(C)CCCN)c2nc(C)ccc2c1Oc1ccc(F)cc1 (stereo not drawn) | 57.3% (inactive)
O=C(CN1CCN(c2cc(=O)n(-c3ccccc3)c3ccccc23)CC1)Nc1ccc(F)cc1 | 9.45% (active)
CCCCCCNC(=O)Oc1ccc(/C(=C(\C)c2ccc(OC)cc2)c2ccc(OCCN3CCCCC3)cc2)cc1 | 75.6% (inactive)

Reference: PubChem BioAssay (NCI)
